Compound activity deposited in PubChem BioAssay by Broad Institute.
PglD inh: C. jejuni PglD acetyltransferase inhibitors, primary screen, biochemical, DTNB colorimetric, single point | UDP-N-acetylbacillosamine N-acetyltransferase PglD (Campylobacter jejuni) | purified PglD enzyme, DTNB colorimetric CoA detection | inhibition, % at 12.5 µM | 0.098% of 360,000 active | AID 602405, 2012; in the data active = inhibition above about 16%, passing the limit was not always enough
ARNT TACC3 PPI: disruptors of ARNT/TACC3 protein interaction, primary screen, biochemical, AlphaScreen, single concentration | Transforming acidic coiled-coil-containing protein 3 (Homo sapiens), Q9Y6A5 | AlphaScreen His-ARNT PAS-B/GST-TACC3 binding, luminescence; TACC3 fragment carries E629A point mutation | inhibition, % at 9.99 µM | 0.66% of 390,000 active | AID 623870, 2012;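 active = mean inhibition of replicates at least 50% and at least half of replicates each reaching 50%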
Statin myotox sup: suppressors of statin myotoxicity in C2C12 myotubes, primary screen, cell-based, single point, plate reader | C2C12 myotubes + simvastatin, ATP luminescence, 48 h; scaled: DMSO 0, geranylgeraniol control 100 | rescue of ATP level, % at 7.49 µM | 0.78% of 330,000 active | AID 602340, 2012;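 active = mean ATP rescue above about 67%, or every replicate alone reaching that limit, limit read from the data, passing the limit was not always enough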;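 also: myotubes were challenged with 10 µM simvastatin during compound exposure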
CFTR F508del cor: F508del CFTR correction, initial screen, CFBE line, single point; 0.36% of 350,000 active; CFBE cells, YFP halide quenching; stimulated with forskolin plus potentiator P3; % fluorescence drop versus neutral controls; activity (quench increase), % at 7.58 µM;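 active = mean added fluorescence quench of at least 8% versus neutral control, with both replicates also reaching 8%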;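 also: cells transiently co-express mutant CFTR-F508del with the halide-sensitive YFP; corrector assay measuring rescue of mutant channel to the surface after 24 h compound exposure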
Each line names hits and unclear results; the compound was inactive in the other large screens. Compounds with a hit are over-represented: about 1.4% of the library has one in this group of screens.

Cc1ccc(C(=O)N/C(=C\c2cccs2)C(=O)NCCCn2ccnc2)cc1	none (no result: PglD inh, Statin myotox sup, CFTR F508del cor)
Cc1cc(C(=O)N2CC=C(c3ccccc3)CC2)c2ccccc2n1	CFTR F508del cor 9.9 (no result: PglD inh, ARNT TACC3 PPI)
COc1ccc(N=C2S/C(=C\c3cc(C)n(C)c3C)C(=O)N2CC(C)C)cc1	Statin myotox sup 156 (no result: CFTR F508del cor)
COc1ccc2cc(CN(CC3CCCO3)C(=S)Nc3ccccc3)c(=O)[nH]c2c1 (configuration not stated)	CFTR F508del cor 10 (no result: PglD inh, Statin myotox sup)
C[C@@H]1CN([C@H](C)CO)C(=O)c2cc(-c3ccccc3)cnc2O[C@H]1CN(C)Cc1ccccc1	none
OCCCNC(=S)Nc1ccc2nc(-c3ccccn3)c(-c3ccccn3)nc2c1	ARNT TACC3 PPI 60.2 (no result: CFTR F508del cor)
Cc1ccc(CN(C(=O)c2ccco2)C(C(=O)NC2CCCC2)c2cccnc2)cc1 (configuration not stated)	none
COc1ccc(NC(=O)Nc2ccc3c(c2)C(=O)N([C@@H](C)CO)C[C@H](C)[C@H](CN(C)C(=O)C2CCCCC2)OCCCC[C@H](C)O3)cc1	Statin myotox sup 79
CC(=O)Nc1cccc(Oc2nc(-c3ccccn3)nc3ccccc23)c1	ARNT TACC3 PPI 48 (no result: Statin myotox sup)
Cc1ccc(NC2=C(N3CCOCC3)C(=O)c3ccccc3C2=O)cc1	ARNT TACC3 PPI 61.7 (no result: CFTR F508del cor)
COc1ccc(NC(=O)Nc2cccc3c2O[C@H](CN(C)Cc2ccncc2)[C@H](C)CN([C@@H](C)CO)C3=O)cc1	PglD inh 22.0
O=C(c1cccnc1)N1CC(=O)N2[C@H](C1)[C@@H](c1ccc(C#CCC3CCCC3)cc1)[C@@H]2CO	none (no result: PglD inh, ARNT TACC3 PPI, Statin myotox sup)
CC(C)NC(=O)N(C)C[C@H]1OCCCC[C@@H](C)Oc2ccc(N(C)C)cc2C(=O)N([C@@H](C)CO)C[C@H]1C	none (no result: Statin myotox sup)
C[n+]1cccc2cccc([O-])c21	none (no result: PglD inh, Statin myotox sup)
C[C@@H]1CCCCO[C@H](CN(C)Cc2ccc(C(F)(F)F)cc2)[C@H](C)CN([C@H](C)CO)C(=O)c2cc(NS(C)(=O)=O)ccc2O1	none (no result: Statin myotox sup)
COc1cc2c(cc1OC)C(c1cccs1)N(C(=O)c1cccnc1)CC2 (configuration not stated)	CFTR F508del cor 9.9
O=S(=O)(c1ccc(S(=O)(=O)N(Cc2ccco2)Cc2ccccc2Cl)cc1)N1CCCC1	Statin myotox sup 93.5 (no result: CFTR F508del cor)
Cc1nnsc1NC(=O)OCc1ccc(C(F)(F)F)cc1	Statin myotox sup 105 (no result: CFTR F508del cor)
COc1ccc(S(=O)(=O)Nc2ccc3c(c2)C(=O)N([C@@H](C)CO)C[C@@H](C)[C@H](CN(C)CC2CC2)O3)cc1	none
C=CCSc1nnc(-c2cc3c(s2)-c2ccccc2CC3)o1	Statin myotox sup 146 (no result: CFTR F508del cor)
Cc1cc(Cl)ccc1OCC(=O)OCC(=O)Nc1ccc(Cl)cn1	none (no result: ARNT TACC3 PPI)
C[C@H]1CN([C@@H](C)CO)C(=O)c2cc(NC(=O)Nc3ccc4c(c3)OCO4)ccc2O[C@@H]1CN(C)C(=O)Nc1ccc(C(F)(F)F)cc1	Statin myotox sup 91
Cc1cc(C)n2c(SCc3c(C)noc3C)nnc2n1	Statin myotox sup 93 (no result: CFTR F508del cor)
CS(=O)(=O)Nc1ccc2c(c1)[C@@H]1C[C@@H](CC(=O)NCc3ccccn3)O[C@H](CO)[C@@H]1O2	none
O=c1c2[nH]c3ccc(Br)cc3c2ncn1CCCn1ccnc1	ARNT TACC3 PPI 78.8 (no result: Statin myotox sup, CFTR F508del cor)
COC(=O)CCC(=O)NNC(=O)c1ccc(Br)cc1	Statin myotox sup 100.9 (no result: CFTR F508del cor)
O=C(N/N=C/c1cc([N+](=O)[O-])ccc1O)c1cccc(N2CCCC2=O)c1	ARNT TACC3 PPI 78
C[C@H](CO)N1C[C@H](C)[C@@H](CN(C)C(=O)Nc2ccc(C(F)(F)F)cc2)Oc2c(NS(=O)(=O)c3ccc(Cl)cc3)cccc2C1=O	none
COc1ccc(C=NNC(=O)CCCC(=O)NN=Cc2ccc(OC)c(O)c2)cc1O	CFTR F508del cor 15.1
CC(C)Oc1ccccc1C1CC(=O)Nc2cc3c(cc21)OCCO3 (configuration not stated)	none (no result: CFTR F508del cor)
CCNC(=O)c1c(NC(=O)C2COc3ccccc3O2)sc2c1CCCC2 (configuration not stated)	none (no result: PglD inh, Statin myotox sup, CFTR F508del cor)
COc1ccc(NC2=C(NC(C)=O)C(=O)c3ccccc3C2=O)cc1	none
CCN(CC)CCC(c1ccc(OC)cc1)c1c(O)cc(OC)cc1OC (configuration not stated)	none
Fc1ccc(CSc2nnc(Cc3sc(-c4ccccc4)nc3-c3ccccc3)o2)cc1	none (no result: CFTR F508del cor)
C[C@H](CO)N1C[C@H](C)[C@@H](CN(C)Cc2ccc(Cl)c(Cl)c2)Oc2ccc(NS(=O)(=O)c3ccc(F)cc3)cc2CC1=O	Statin myotox sup 111.6 (no result: PglD inh, ARNT TACC3 PPI)
O=C(N[C@@H]1C=C[C@@H](CC(=O)N2CCc3ccccc3C2)O[C@H]1CO)C1CCOCC1	none (no result: PglD inh, ARNT TACC3 PPI, Statin myotox sup)
O=C1C=CC(=O)c2c(O)c(CO)c(CO)c(O)c21	ARNT TACC3 PPI 11.9 (no result: PglD inh, Statin myotox sup)
CCCNC(=O)C[C@@H]1CC[C@H]2[C@@H](COc3ccc(NC(=O)NCCC)cc3C(=O)N2C)O1	none (no result: PglD inh, ARNT TACC3 PPI, Statin myotox sup)
COc1ccc(NC(=O)N(C)C[C@H]2Oc3c(cccc3N(C)C)C(=O)N([C@@H](C)CO)C[C@@H]2C)cc1	none
COc1ccccc1C(=O)Nc1ccc2c(c1)C(=O)N(C)C[C@@H](OC)[C@@H](C)CN(C)[C@@H](C)CO2	none
CCOC(=O)C(CC)n1cnc2c(nnn2-c2ccc(OC)cc2)c1=O (configuration not stated)	Statin myotox sup 98 (no result: CFTR F508del cor)
C[C@H](CO)N1C[C@H](C)[C@H](CN(C)C(=O)c2ccccn2)Oc2ncc(-c3ccccc3)cc2C1=O	none
COc1cc(NC(=O)Cc2cccc3ccccc23)c(C(=O)O)cc1OC	Statin myotox sup 83
C[C@@H]1CCCCO[C@@H](CN(C)C(=O)Nc2ccccc2)[C@@H](C)CN([C@@H](C)CO)C(=O)c2cc(NC(=O)Nc3cccc4ccccc34)ccc2O1	none (no result: PglD inh, ARNT TACC3 PPI, Statin myotox sup)
CCCCCCCCC(NC(=O)c1ccc(C#N)cc1)C(=O)NCCC (configuration not stated)	Statin myotox sup 159
C[C@@H]1CN([C@@H](C)CO)C(=O)Cc2cc(NS(=O)(=O)c3ccc(F)cc3)ccc2O[C@H]1CN(C)Cc1ccc(Oc2ccccc2)cc1	Statin myotox sup 99
O=C(CSC1=Nc2ccccc2C2CC=NN12)NCc1ccco1 (configuration not stated)	Statin myotox sup 97.7
O=C(O)CN1C(=O)/C(=C\c2cn(-c3ccccc3)nc2-c2ccccc2)SC1=S	ARNT TACC3 PPI 46 (no result: CFTR F508del cor)
N#CCCN1CCN(CCC#N)CC1	none (no result: CFTR F508del cor)
O=C(NCC(c1ccco1)N1CCc2ccccc21)c1ccccc1F (configuration not stated)	none
CC(Sc1nc2ccccc2c(=O)n1C)C(=O)Nc1ccc2c(c1)OCCO2 (configuration not stated)	CFTR F508del cor 25
COc1ccc(CC(=O)NC(c2ccccc2)c2ccc(C)cc2)c(OC)c1 (configuration not stated)	CFTR F508del cor 8.0
O=C1CNC[C@@H]2[C@@H](c3ccc(-c4ccccc4F)cc3)[C@H](CO)N12	none (no result: PglD inh, ARNT TACC3 PPI, Statin myotox sup)
[O-][n+]1onc2c1CCc1nnccc1-2	Statin myotox sup 84.2 (no result: CFTR F508del cor)
NC(CO)C(=O)NNCc1ccc(O)c(O)c1O (configuration not stated)	ARNT TACC3 PPI 57
